# Screens as filed in PubChem.
# Pf growth 48h – Primary qHTS for delayed death inhibitors of the malarial parasite plastid, 48 hour incubation; hit rate 5.9% among 310,000; Potency, µM (titrated, usually from 28.7 µM), for the others: at the top dose activity change, negative = inhibition, actives largely listed as inhibitors; P. falciparum luciferase growth in erythrocytes, 48 h; active = well fitted inhibition curve with a large enough effect; inconclusive = small, poorly fitted or top-dose-only effect, or another doubt; inactive = no such curve, though single readings can be large or run the other way; note: % is set by controls: 0 for no effect and ±100 for the full control effect
#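 Luciferase-expressing P. falciparum in infected erythrocytes (2% hematocrit, 0.1% parasitemia final) in RPMI 1640/0.5% Albumax were exposed to compound for 48 hours at 37 C, 5% CO2; growth read as luminescence.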
# NS1 function inh – qHTS Assay for Inhibitors of Influenza NS1 Protein Function; Potency, µM (top dose mostly 46.1 µM), for inactives: top-dose activity, positive = more growth; hit rate 0.4% among 270,000; AID 2326, 2010; note: actives are rising curves; nearly all actives have a fitted effect of over 50% in size
#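 Recovery from NS1-induced slow growth read by OD600 in budding yeast switched to galactose assay medium (pH 6.0, -URA) at 1:100 dilution. Compound 23 nl per well; the matching strain lacking NS1 serves as control.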
# SARS PLP yeast – qHTS of Yeast-based Assay for SARS-CoV PLP | S. cerevisiae expressing SARS-CoV PLpro, growth rescue | Potency, µM (doses to about 32.9 µM), for the others: at the highest dose activity, positive = growth rescue, usual class: activators | hit rate 0.19% among 330,000 | AID 485353, 2010; note: 0% is about no effect; nearly all actives have a fitted effect of over 55% in size
# RE007 growth inh – qHTS Assay for Inhibitors of the HIV-1 protein Vpr; Potency, µM (doses to about 92.2 µM), for inactives: at the top dose activity change, negative = less growth, most hits filed as inhibitors; S. pombe RE007 Vpr strain, BacTiter-Glo ATP luminescence, 24 h; hit rate 0.21% among 360,000; active = well fitted falling curve with a large enough effect; inconclusive = small, poorly fitted or top-dose-only effect; inactive = no such curve, though single readings can be large or run the other way; note: % is set by controls: 0 for no effect and ±100 for the full control effect; nearly all actives have a fitted effect of over 50% in size
#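 Fission yeast RE007 carrying one integrated HIV-1 vpr copy, seeded at OD 0.01 in PMG+AL medium with 23 nL pinned compound. Grown 24 h at 30 degrees; viability read by BacTiter-Glo luminescence after 5 min.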
# Pf growth 96h – Primary qHTS for delayed death inhibitors of the malarial parasite plastid, 96 hour incubation; P. falciparum luciferase reporter growth, 96 h; Potency, µM (highest dose often 28.7 µM), for inactives: at the top dose activity change, negative = inhibition, most hits filed as inhibitors; hit rate 6.9% among 320,000; AID 504834, 2011; active = well fitted inhibition curve with a large enough effect; inconclusive = small, poorly fitted or top-dose-only effect, or another doubt; inactive = no such curve, though single readings can be large or run the other way; note: % is set by controls: 0 for no effect and ±100 for the full control effect
#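 Luminescence readout: decreased luciferase signal marks inhibited growth of reporter-expressing P. falciparum in infected red cells (2% hematocrit, 0.05% parasitemia final), exposed to compound two generations (96 h, 37 C, 5% CO2).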
# * marks the source's active call; other numbers are inactive results; ? = inconclusive; nt = no result shown; [ ] = another dose, or the depositor's remark. Compounds with a hit are over-represented: about 9.5% of the library has one in this group of screens. Unless noted, calls come from the whole dose curve. Potency is the fitted concentration of half-maximal effect.
SMILES,Pf growth 48h,NS1 function inh,SARS PLP yeast,RE007 growth inh,Pf growth 96h
COc1ccc(OC)c(NC(=O)c2cc(-c3ccc(C)cc3O)n[nH]2)c1,10µM*,?,4%,1%,nt
COc1cccc(-c2nc(-c3ccc(NC(=O)c4ccncc4)cc3)no2)c1,nt,-12%,2%,14%[3.69 µM],?
COc1ccc(/C=N/n2cc(-c3ccccc3)nc2N)cc1,?,4%,-3%,14%,10µM*
CCOC(=O)N/N=C/c1c(C)nn(-c2cccc(C(F)(F)F)c2)c1Cl,2.1µM*,-3%,-52%,18%,1.5µM*
O=C(c1ccc(S(=O)(=O)N2CCOCC2)cc1)N(c1ccccc1)C1C=CS(=O)(=O)C1 (stereo unspecified),0%,-5%,?,-7%,?
Cc1ccc(NC(=O)c2ccc(S(=O)(=O)N3CCC(C)CC3)cc2)cc1,10µM*,1%,-2%,6%,nt
Cc1ccnc(NC(=O)c2ccc(Cl)c(S(=O)(=O)N3CCCCC3)c2)c1,?,nt,-5%,1%,-10%
O=C(CCC(=O)N(CC(=O)NC1CCCCC1)c1ccc(F)cc1)Nc1ccccn1,-5%,10%,nt,-1%,-9%
COC(=O)c1cc2sc(Cl)cc2n1CC(=O)Nc1ccc(OC)c(OC)c1OC,0.41µM*,-8%,0%,8%,21%
NC(N)=NC(=O)c1nc(Cl)c(N2CCCCCC2)nc1N,4.7µM*,-9%,nt,-12%[18.4 µM],9.3µM*
Cn1nnnc1Sc1ncnc2scc(-c3ccc(Cl)cc3)c12,6.6µM*,nt,-3%,nt,3.7µM*
Cc1cc(=O)oc2cc(OCC(=O)N3CCC(C(N)=O)CC3)ccc12,-14%,-8%,-3%,-12%,8%
CCOP(=O)(OCC)c1nc(-c2ccc(F)cc2)oc1NCc1ccccc1,?,3%,-1%,5%,?
CC(C)(C)c1ccc(C(=O)N2CCNCC2)cc1,18%,2%,3%,0%,nt
CCS(=O)(=O)N1CCC(C(=O)NCCC2=CCCCC2)CC1,?,-4%,1%,13%,?
CCc1nc(SCc2ccccc2C)n[nH]1,-18%,-4%,2%,-10%,6.6µM*
COCCn1c(SCC(=O)Nc2ccc(C(N)=O)cc2)nc2c([nH]c3ccccc32)c1=O,21%,1%,-2%,5%,1%
CCC(CC)NC(=O)c1cccc([N+](=O)[O-])c1C,8%,23%,5%,0%,1.3µM*
O=S(=O)(Nc1ccccc1)c1cccc2nsnc12,5%,0%,?,-26%,8.3µM*
CC(C)Oc1ccccc1/C=N/Nc1ccccc1[N+](=O)[O-],?,-12%,-11%,-4%,8.3µM*
CC(C)/C(=N/Nc1ccccc1[N+](=O)[O-])c1ccccc1,7%,-9%,-1%,10%,8.3µM*
COc1cc2c(c(O)c1OC)-c1c(cc(OC)c(OC)c1OC)C[C@@H](C)[C@@H](C)C2,13µM*,-37%,-5%,0%,?
CN(C)S(=O)(=O)c1cccc(C(=O)Nc2ccccc2N2CCCCC2)c1,?,-13%,3%,-4%,?
COc1ccc(N2CCC(CNC(=S)Nc3ccc(C)cc3C)C2)cc1 (stereo unspecified),8.3µM*,18%,-1%,1%,?
CN(C)CC/C=C1\c2ccccc2Sc2ccc(Cl)cc21,15µM*,-6%,3%,-8%,13µM*
CC1(C)CC2(C)CC(=O)C1C(C(=O)O)C2C(=O)O (stereo unspecified),nt,nt,nt,-10%,nt
c1ccc(-n2ncc3c(NCCN4CCOCC4)ncnc32)cc1,85%,8%,6%,10%,12µM*
Cc1ccnc(NC(=O)c2ccc([N+](=O)[O-])o2)c1,3%,-77%,-12%,?,?
COc1ccccc1NC(=O)c1ccccc1C(=O)O,34%,2%,1%,10%,?
CCOC(=O)C1CCN(CC(C)(C)NS(=O)(=O)c2ccc(Cl)cc2)CC1,23%,-25%,-1%,-2%,15%
